# Measurements: PubChem BioAssay (NCI)
# “And” between values parts separate entries of the source, which are not always exact repeats. Equal entries are not always repeated. This is part of a sample that, as a whole, favours compounds with a hit. Of some 79,000 tested, about 15% had one in any assay. A number with no mark means an inactive call. The source made the active and inactive calls. Rule as the data show it: active = growth inhibition above about 70%; inactive = the rest.
# Assays:
# [1] = NCI Yeast Anticancer Drug Screen. Data for the rad50 strain (AID 155);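 also: 0% = growth of vehicle-only cultures of the same strain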; settings: S. cerevisiae rad50 strain growth inhibition; at 50.0 µM; active compounds read high
# How it was run: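 Compounds were tested on a yeast strain with an engineered DNA damage repair alteration; the reported value is growth inhibition normalised to vehicle treatment.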
# [2] = NCI Yeast Anticancer Drug Screen. Data for the mec2-1 strain (AID 157); settings: S. cerevisiae mec2-1 strain, at 50.0 µM, active compounds read high
# How it was run: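 Compounds were applied to mec2-1 yeast cells. Their growth was then compared with that of vehicle-treated cultures to give growth inhibition.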
# [3] = NCI Yeast Anticancer Drug Screen. Data for the sgs1 mgt1 strain (AID 161);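 also: 0% = growth of cultures given vehicle only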; settings: S. cerevisiae sgs1 mgt1 strain, at 50.0 µM, active compounds read high
# How it was run: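 Compounds are added to genetically altered yeast, and growth is compared with cultures given vehicle alone to give percent inhibition.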
# [4] = NCI Yeast Anticancer Drug Screen. Data for the cln2 rad14 strain (AID 165);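 also: 0% = growth equal to vehicle treated cultures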; settings: S. cerevisiae cln2 rad14 strain, at 50.0 µM, active compounds read high
# How it was run: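 Strain: cln2 rad14 yeast, altered in cell cycle control and DNA damage repair. Read-out: growth inhibition vs vehicle.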
# [5] = NCI Yeast Anticancer Drug Screen. Data for the bub3 strain (AID 167); settings: S. cerevisiae bub3 mutant strain, at 50.0 µM, active compounds read high
# How it was run: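 Growth of a checkpoint-deficient yeast mutant is measured after compound exposure. Values represent inhibition relative to vehicle.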
# [6] = NCI Yeast Anticancer Drug Screen. Data for the mlh1 rad18 strain (AID 175); settings: S. cerevisiae mlh1 rad18 strain growth inhibition; at 50.0 µM; active compounds read high
# How it was run: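 A repair-deficient yeast strain is exposed to test compound, and growth is scored relative to vehicle-treated controls.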
Compound,growth inhibition [1],growth inhibition [2],growth inhibition [3],growth inhibition [4],growth inhibition [5],growth inhibition [6]
O=C(CCC(=O)Oc1ccc(S(=O)(=O)F)cc1)Oc1ccc(S(=O)(=O)F)cc1,49.1%,15.3%,44.3%,26.1%,7.65%,9.8%
CC(Cl)CN(CC(C)Cl)c1ccc(-c2ccccc2)cc1 (centres undefined),5.25%,-13.8%,12.7%,18%,-5%,-30.9%
O=[N+]([O-])O.[Sm],12.3%,3.95%,26.8%,17.1%,15.7%,-18.4%
CSP(=S)(SC(C)C)SC(C)C,13.7%,5.75%,13.2%,3.8%,0.5%,29.3%
CCOC(=O)C1C(=O)C(C(=O)OCC)C2c3ccccc3-c3ccccc3C1N2C (centres undefined),29.8%,7.25%,35.2%,-7.35%,8.7%,15.7%
COP(=O)(OC)N1CCCCC1,29%,20.4%,12.7%,12.4%,22%,27.6%
NC(=O)c1ccc([As](=O)(O)O)cc1[N+](=O)[O-],-2%,3.85%,5.05%,-47.8%,-6.9%,-10.6%
[CH3][Sb]([CH3])[S]C1OC(CO)C(O)C(O)C1O (centres undefined),-10.3%,0.9%,29.9%,-15.8%,25.5%,-17.8%
Cc1cc(C)[n+](CCc2ccccc2)c(C)c1,5.15%,2.55%,-3.25%,-6.3%,2.4%,4.25%
CCSCCC(N)C(=O)O (centres undefined),0.15% and -21.3%,-13.9% and -15%,-37.8% and -2%,-70.4% and -32.9%,-19.9% and 6.05%,-13.2% and -28.6%
ClCCCBr,29.2%,-7.35%,-10.8%,13.3%,24.4%,21.9%
COc1ccc(CC2c3cc(OC)c(OC)cc3CCN2C)cc1OC (centres undefined),-3.6% and -11.2%,-5.2% and -18.4%,-8.1% and -8.4%,-5% and 13.1%,12.7% and -3.45%,8.4% and 1.7%
CN(C)CCNC(=O)c1ccc([N+](=O)[O-])c(C(C)(C)C(=O)Nc2ccc(N(CCCl)CCCl)cc2)c1,-1%,-24.4%,8.9%,-44.2%,-10.8%,-24.9%
CNc1cc(Cl)c(C#N)c(Cl)c1,-2.6%,-2.7%,-0.7%,-39.2%,-24.6%,9.25%
COC1C=CC23c4cc5c(cc4COC2(O)CN(C)C3C1)OCO5 (centres undefined),-18.2%,-26.2%,-56.5%,-4.5%,-18.9%,-28.6%
ClCCN(CCCl)c1ccc(CCN2CCOCC2)cc1,46.2%,15.9%,19.5%,37.4%,-0.1%,9.3%
CC1(C)COP(=O)(c2ccccc2)N1 (centres undefined),-14.1%,-21.4%,-7.4%,-24.4%,-1.5%,-3.1%
CNC(P(=O)([O-])[O-])P(=O)([O-])[O-].N.N.[Pt+2],-0.2%,-16.3%,-47.2%,-17.1%,-8.65%,-15.7%
COc1cccc(C=C(C#N)C#N)c1,46.8%,23.8%,31.7%,26.4%,14.6%,33.4%
CC(C)OC(=O)Nc1cccc(Cl)c1,25.9%,1.75%,23.9%,-3.85%,0.3%,4.5%

Compound,growth inhibition [1],growth inhibition [2],growth inhibition [3],growth inhibition [4],growth inhibition [5],growth inhibition [6]
Cc1cccc(C)c1OCC1=NCCN1,4.75%,14.3%,0.1%,-55.6%,5.5%,-13.1%
O=[N+]([O-])c1ccc(CCl)cc1,16.4%,30.5%,10.7%,-15%,-23.9%,26.6%
NC(=O)C1(Cl)CCCCC1,-11.8%,-22.8%,-20.8%,-11.2%,-6.1%,-6.25%
SCc1c(Cl)c(Cl)c(Cl)c(Cl)c1Cl.[Hg],-7.65%,-24.9%,-15.5%,-64.8%,3.45%,-28.1%
CC(C)OP(=S)(OC(C)C)SSSP(=S)(OC(C)C)OC(C)C,14.2%,3.75%,1.95%,-3.1%,12.7%,6.25%
Cn1c(O)c(N=O)c(=O)n(C)c1=O,29.4% and 20.9%,9.85% and -9.05%,-0.6% and 8.4%,7.75% and -1.1%,-9.85% and -6.3%,-13.7% and 13.4%
NNc1ncc[nH]1,-0.05%,1.2%,-9.2%,-1%,12.8%,4.55%
CC(=O)OC1CCC2(C)C(=CC=C3C4CCC(=O)C4(C)CCC32)C1 (centres undefined),5.85% and 8.55%,44.6% and 36.8%,-5.15% and 3.5%,3% and 2.9%,35.1% and 34.3%,22.5% and 10.2%
CC1CCC2C(C)C3C(CC4C5CC=C6CC(OC7OC(CO)C(O)C(OC8OC(CO)C(O)C(O)C8O)C7OC7OC(C)C(O)C(O)C7O)CCC6(C)C5CCC43C)N2C1 (centres undefined),-3.25% and 9.1%,11.8% and -8.5%,-5.75% and 10.2%,-6.3% and -9.3%,-1.65% and 1.95%,36.5% and 15.3%
CCC1(C(C)C)C(=O)NC(=S)N(C)C1=O (centres undefined),29.6%,-5.45%,2.9%,2.85%,0.95%,12.8%
Nc1ccc(S(=O)(=O)c2ccc(NCN3C(=O)NC(=O)C(=O)C3=O)cc2)cc1,24.9%,8.15%,-11.4%,27.6%,13.6%,7.8%
O=C(NP(=O)(N1CC1)N1CC1)c1cc(I)ccc1I,-2.1%,-1.7%,1.25%,-27.7%,12.9%,-14.3%
Cc1cccc(C=NCCOCCOCCN=Cc2cccc(C)c2O)c1O.[Ni],-8.3%,2.65%,-13.6%,1.25%,-19.6%,-14.2%
CC(C)CNP(=S)(NCC(C)C)c1ccccc1,4.5%,12.9%,6.7%,5.55%,18.9%,21.3%
COc1cc(C(CC(C)=O)c2cc3c(cc2OC(C)=O)OCO3)cc(OC)c1OC (centres undefined),18.8%,4.4%,-0.9%,-9.1%,10.8%,21.9%
S=c1sc(-c2ccc(Cl)cc2)c[se]1,4.45%,3.85%,-13.3%,-33.2%,1.7%,-5.05%
O=C(O)c1ccccc1.O=C(O)c1ccccc1.O=C(O)c1ccccc1.O=C(O)c1ccccc1.[Cu].[Cu],17.4%,-10%,10.8%,3.85%,1.85%,17.1%
CC(=O)OC1CC2(O)C(CCC3(C)C(c4ccc(=O)oc4)CCC32O)C2(C)C1=CC(O)C1OC12 (centres undefined),3.95%,6.85%,-12.4%,-1.7%,-2%,-13.9%
Clc1cc[c]([Sn]([Cl])([c]2ccc(Cl)cc2)[c]2ccc(Cl)cc2)cc1,98.5% (active),98.5% (active),98.8% (active),97.7% (active),97.5% (active),98.3% (active)
